This note sets out measurements from ChEMBL document CHEMBL3988442, “University of Dundee, Small-Polar-MMV Screening Library” (2021).

This assay deals with AMP-activated protein kinase, AMPK (Homo sapiens) (UniProt P54646+O43741+P54619+Q9UGJ0+Q9Y478+Q13131+Q9UGI9). The assay can be described thus: AMP-dependent Kinase enzyme assay. An in vitro enzyme assay that detects ADP turnover that is directly proportional to AMPK activity. This uses naive AMPK that is activated during the assay with MK-8722. In kind it is functional. The arrangement: scale not given: direction of the effect not stated beside the values. The following applies: 30 µM.
Take `C[C@@H]1CN(C(=O)C2(Cn3cccn3)CC2)C[C@@]1(O)C1CCC1`: the Percent Effect is 5.58%.

With `COCCNC(=O)N1CCOCC1c1c(C)nn(C)c1C` (stereo not given), the Percent Effect was -0.499%.

As for `COc1cc(C)c(S(=O)(=O)CC(=O)N(C)C(C)C)cc1OC`, the Percent Effect was 5.04%.

Consider `Cc1ncsc1COC(=O)c1cccc2c1OCCO2`, for which the Percent Effect is 7.13%.

With `O=C(COc1cccnc1)NCc1nncn1C1CCCCC1`, the Percent Effect was -3.67%.

With `Cc1onc(-c2ccncc2)c1C(=O)NC1CCCOC1` (stereo not given), the Percent Effect was -0.537%.

`CNc1nc(C(=O)N2CCCC(COc3ccc(F)cc3)C2)cs1` (stereo not given): the Percent Effect came out at 63.7%.

Turning to `CN1CCOC(CNCC(=O)NCCc2ccc(F)cc2)C1` (stereo not given), the Percent Effect came to 4.27%.

As to `Cc1occc1CNc1ncccc1S(N)(=O)=O`, the Percent Effect was 6.37%.

With `O=c1c(CN2CCCCC2)coc2ccc(Cl)cc12`, the Percent Effect was -4.07%.

Consider `Cc1cnc(C(=O)N2CCN(c3ncc4c(n3)CCOC4)CC2)cn1`, for which the Percent Effect came out at 15.1%.

Take `CC(C)c1nccn1CC1CCCN1Cc1nc2ccccc2n1C` (stereo not given): the Percent Effect came to 4.02%.

In the case of `Cc1cc(C)c(NC(=O)Nc2cnn(CC(O)CN(C)C)c2)c(C)c1` (stereo not given), the Percent Effect came to 0.923%.

Take `CCCC(=O)NC1CCCN(Cc2cccs2)C1` (stereo not given): the Percent Effect came out at 5.79%.

Take `COc1cccc2c1OCC(C(=O)NCc1ncc3c(n1)CCC3)C2` (stereo not given): the Percent Effect came out at 6.59%.

In the case of `O=C(NCc1nncn1C1CC1)c1cccnc1Oc1ccccc1`, the Percent Effect was 1.39%.

As to `c1ccc(Cc2noc(-c3ccc(NCC4COCCO4)nc3)n2)cc1` (stereo not given), the Percent Effect was found to be 8.79%.

For `NC(=O)c1cccc(-c2cnc(C3CCCNC3)cn2)c1` (stereo not given), the Percent Effect amounted to 12.6%.

As for `COC[C@@H]1CCCN1C(=O)CCc1c(C)nn(C)c1C`, the Percent Effect was -3.67%.

As for `COCC1CCN(c2ccnc3ccsc23)C1` (stereo not given), the Percent Effect amounted to 4.92%.

On to `CC(=O)NCC(=O)Nc1cc(C)n(-c2ccc(Cl)cc2Cl)n1`, for which the Percent Effect stood at 3.23%.

As for `Cc1nc(CNC(=O)c2cc(COc3cccc(F)c3)[nH]n2)n[nH]1`, the Percent Effect was 0.77%.

As to `Cc1cc(NC(=O)NCCO)nn1-c1ccc(Cl)cc1Cl`, the Percent Effect is -2.67%.

`CC(c1nc(-c2cccnc2)no1)N(C)CCCOc1ccccc1` (stereo not given): the Percent Effect is -4.41%.

On to `CCCNc1ncc(CN2CCC3(CCNC(=O)CC3)CC2)cn1`, for which the Percent Effect was -1.43%.

As to `Cc1ccc(OCc2occc2C(=O)N2CCCCC(N)C2)cc1` (stereo not given), the Percent Effect was determined as 5.88%.

Consider `CC1CCCCN1C(=O)COc1nc(C(C)(C)C)no1` (stereo not given), for which the Percent Effect is -0.675%.

In the case of `Cn1ccnc1C1(O)CCN(C(=O)Cc2ccccc2)CC1`, the Percent Effect is 13.3%.

As for `CCC(CN1CCCC1)n1cncc1-c1cnn(-c2ccc(F)cc2)c1` (stereo not given), the Percent Effect was found to be 12.9%.

For the compound `NCc1cccc(NC(=O)CCN2CCOCC2)c1`, the Percent Effect is -8.1%.

As for `Cc1ccccc1-n1cc(CN(C)C[C@@H]2CCCN3CCCC[C@H]23)cn1`, the Percent Effect is -2.73%.

As for `Cc1cnn(Cc2cccc(OCC(N)=O)c2)c1`, the Percent Effect is -0.231%.

As for `CN1CC2(CCN(C(=O)CCCOCc3ccccc3)C2)OC1=O` (stereo not given), the Percent Effect was determined as 9.85%.

`Cc1cc(=O)[nH]c(=O)n1Cc1ccccc1`: the Percent Effect is 1.77%.

Consider `CCCc1nnc(N2CCN(C3CCCC3)CC2)o1`, for which the Percent Effect worked out at 3.52%.

Regarding `Cc1cnc(Nc2cccc(C3CCCN3Cc3cn(C)nc3C)n2)s1` (stereo not given), the Percent Effect was 21.4%.

Consider `CCC(C)(CC(=O)OC)NCc1cc(C)on1` (stereo not given), for which the Percent Effect is -1.46%.

On to `Cc1cc(CNC(=O)NCCCC(=O)N2CCc3ccccc32)no1`, for which the Percent Effect is -2.98%.

For the compound `CCOC(=O)c1n[nH]cc1CN1CCOC(Cc2ccc(OC)cc2)C1` (stereo not given), the Percent Effect came to 2.27%.

Consider `COc1ccc(CN(C)C(=O)CN2CC(n3cc(C)cn3)C2)cc1F`, for which the Percent Effect is -3.71%.
